# Bioassay records (PubChem)
# The list is not random: actives were taken first. Their share in the collection is about 3.3%.
# 697 NFkB inh – inhibitors of the PMA/ionomycin-induced NF-kB reporter in 697 B cells | inhibition, % at 4 µM | actives 0.33% (n = 330,000) | 697 B-cell NF-kB luciferase reporter, 16 h | AID 435022; in the data active = inhibition above about 35%
# SMARCA2 act – SMARCA2 function activation, primary screen | activation, % at 9.1 µM | actives 1% (n = 370,000) | AID 652017 | MG213 cells, MMTV-luciferase reporter, dexamethasone, overnight; in the data active = activation above about 7.8%;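 note: 0% = vehicle wells and 100% = reference activator wells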
# Jurkat NFkB inh – inhibitors of the PMA/ionomycin-induced NF-kB reporter in Jurkat cells; PMA/ionomycin-induced NF-kB luciferase reporter, luminescence; inhibition, % at 4 µM; actives 0.53% (n = 330,000); AID 435003; in the data active = inhibition above about 50%
# esBAF inh – blocks esBAF chromatin remodeling in mouse ES cells; Bmi1-luciferase knock-in reporter, 24 h; 100% = twice the neutral-well signal; reporter increase, % at 12.5 µM; actives 2% (n = 350,000); AID 602393; in the data active = activation above about 40%;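 note: 0% = median of the plate's neutral control wells and 100% = double that signal; a rise in the Bmi1 reporter signal indicates esBAF inhibition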
# Gli-Sufu antag – antagonists of Gli-Sufu signaling | Sufu-KO-LIGHT fibroblasts, Gli luciferase reporter luminescence | AID 588413 | actives 0.74% (n = 340,000) | inhibition, % at 5 µM;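 active = inhibition above about 55%, limit read from the data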;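 note: 0% = DMSO-treated cells and 100% = wells with medium but no cells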
# Numbers without * were called inactive; nt = not tested or not shown.
SMILES,697 NFkB inh,SMARCA2 act,Jurkat NFkB inh,esBAF inh,Gli-Sufu antag
C[C@@H]1CN([C@@H](C)CO)C(=O)c2cc(NC(=O)Nc3ccc4c(c3)OCO4)ccc2O[C@@H](C)CCCCO[C@H]1CN(C)Cc1ccncc1,nt,nt,nt,57.2*,nt
C[C@@H]1CN([C@@H](C)CO)C(=O)c2cc(NC(=O)c3ccncc3)ccc2O[C@@H]1CN(C)Cc1ccc(-c2ccccc2)cc1,nt,nt,nt,-6.0,nt
N/C(=N\OC(=O)COc1ccccc1)c1ccncc1,-14.4,0.8,-14.5,nt,-11.4
Cc1ccc(C(=O)O)cc1NC(=S)NC(=O)c1ccc(-c2ccccc2)cc1,-58.4,2.4,-19.4,62.1*,3.8
CCn1c(=O)cc(OCC(=O)Nc2ccc3c(c2)OCCO3)c2ccccc21,30.7,-3.5,-1.0,0.6,5.5
COc1ccc(-c2nnc(SC(C)C(=O)Nc3ccc4c(c3)OCCO4)o2)cc1 (stereo not drawn),-37.9,5.9,-49.8,46.2*,-57.5
C/C=C/c1ccc([C@H]2[C@@H](CNC(=O)C3CC3)N(C(=O)NCCC)[C@H]2CO)cc1,nt,nt,nt,4.2,nt
O=C(Nc1ccccc1)Nc1ccc2ocnc2c1,-32.4,-0.1,-16.7,56.6*,-68.3
Cc1nc(NC(=O)c2oc3ccccc3c2C)sc1C(=O)N(C)C,-43.9,4.1,-41.0,61.7*,-59.1
Cc1ccc(Nc2nnc(SCC(=O)NCC3CCCO3)s2)cc1C (stereo not drawn),4.6,2.2,-1.2,46.9*,-1.2
Cc1ccc(NC(=O)Nc2ccc(Cl)c(Cl)c2)nc1,-80.3,-1.9,-77.2,59.9*,-87.8
Cc1cccc(C(=O)NNS(=O)(=O)c2ccc(F)cc2)c1,4.4,-3.3,-15.5,41.8*,-6.2
C[C@@H]1CN([C@H](C)CO)S(=O)(=O)c2ccc(-c3cccc(C#N)c3)cc2O[C@@H]1CN(C)Cc1cccc(F)c1,nt,nt,nt,-7.5,nt
Cc1ccc(-c2n[nH]c(=S)n2/N=C/c2c(C)nn(-c3ccccc3)c2C)cc1,3.8,6.3,7.1,nt,2.8
CCOC(=O)C(C(=O)OCC)C1N=C(N)N=C2Oc3ccccc3N21 (stereo not drawn),-106.2,3.4,-21.4,89.4*,-31.6
O=[N+]([O-])c1ccc(NN=Cc2ccc(O)cc2)nc1,nt,-0.2,nt,95.1*,-93.9
CCc1nc2ccc(C(=O)NCCc3ccco3)cc2nc1CC,8.4,nt,-9.0,52.9*,-32.4
COc1ccc(N2CCN(CC(=O)Nc3ncc(C)s3)CC2)cc1,-1.9,-0.4,2.9,-2.6,10.9
CCOc1ccc2nc(NC(=O)C34CC5CC(CC(NC(C)=O)(C5)C3)C4)sc2c1,-73.7,0.6,-92.8,57.6*,-34.9
COC(=O)c1ccc(CN2C(=O)NC3(CCCCC3)C2=O)cc1,-90.5,-3.0,-21.1,72.5*,-29.8
Cc1ccc2oc(-c3ccccc3)nc2c1,-141.4,5.0,-107.5,nt,-2.1
Cc1csc(NC(=O)CCn2c(=O)sc3ccccc32)n1,-3.4,5.5,-2.2,17.3,-7.9
C(=NOCCc1ccccc1)c1ccncc1,nt,3.1,nt,48.7*,-51.3
CCCN(C)C[C@@H]1OCCCC[C@H](C)Oc2ccc(NC(=O)NC3CCCCC3)cc2C(=O)N([C@@H](C)CO)C[C@@H]1C,nt,nt,nt,2.8,nt
CC(C)COC(=O)N(C)c1ccc(C(O)(C(F)(F)F)C(F)(F)F)cc1,-59.2,0.8,-12.8,45.2*,-14.2
SMILES,697 NFkB inh,SMARCA2 act,Jurkat NFkB inh,esBAF inh,Gli-Sufu antag
Cc1nc2cc(NC(=O)N3CCC(c4ccccc4)C3)ccc2n1C (stereo not drawn),-43.8,2.8,-6.9,53.6*,-23.2
COc1ccc(-c2nnn(Cc3ccccc3F)n2)cc1,-143.8,1.5,-103.9,63.7*,3.2
O=C(Nc1ccc(F)c(Cl)c1)c1csc([C@H]2C[C@H](O)[C@@H](CO)O2)n1,nt,-0.1,nt,87.8*,nt
O=C(CN=C1NC(=O)C(c2ccccc2)(c2ccccc2)N1)NCc1ccc(F)cc1,6.2,-2.8,6.5,nt,-1.3
C[C@H](NC(=O)C[C@H]1CC[C@H](NS(=O)(=O)c2cccc(F)c2)[C@H](CO)O1)c1ccccc1,nt,nt,nt,-3.0,nt
CCOCCCNC(=O)c1ccc(/C=C2\Oc3ccccc3N(C)C2=O)cc1,-178.8,-3.9,-11.1,72.0*,-84.4
Cc1ccc(CNc2ccc([N+](=O)[O-])cc2C(N)=O)cc1,-44.1,6.1,-23.8,53.9*,-10.3
CCCn1c(=O)c(C(=O)Nc2ccccc2C)c(O)c2ccccc21,-38.1,-0.6,-15.1,19.4,-17.4
COc1ccc(-c2nc(NC(=O)c3ccco3)sc2C)cc1,nt,-4.2,nt,64.9*,nt
COCCCNC(=O)C1CCN(C(=O)c2oc3cc4sc(N(C)C)nc4cc3c2C)CC1,-53.4,0.6,-23.3,48.6*,-29.3
COCC(=O)Nc1ccc2c(c1)[C@@H]1C[C@@H](CC(=O)NCc3ccc(-c4ccccc4)cc3)O[C@@H](CO)[C@@H]1O2,nt,nt,nt,-6.1,nt
CC(C)C#Cc1ccc2c(c1)O[C@H](CN(C)Cc1ccncc1)[C@H](C)CN([C@@H](C)CO)S2(=O)=O,nt,nt,nt,-4.0,nt
CCCC(=O)Nc1ccc2c(c1)C(=O)N(C)[C@H]1CC[C@@H](CC(=O)NCCc3ccncc3)O[C@H]1CO2,nt,nt,nt,-4.5,nt
COc1ccccc1/C=C/C(=O)Nc1cccnc1,-12.0,2.4,-30.2,39.2,-29.0
Cc1nn(C)c(C)c1C(C)NC(=O)c1cc(COc2ccc(F)c(F)c2)on1 (stereo not drawn),-53.4,5.8,-8.7,50.7*,5.5
C[C@@H]1CN([C@@H](C)CO)C(=O)c2cc(NS(=O)(=O)c3ccc(F)cc3)ccc2O[C@H]1CN(C)C(=O)Nc1ccc(C(F)(F)F)cc1,nt,nt,nt,5.7,nt
CC1(C)Cc2c(sc3nc(SCC(=O)NCc4ccco4)n(-c4ccccc4)c(=O)c23)CS1,-4.5,1.3,-15.0,-2.1,-18.7
CO[C@H]1CN(C)C(=O)c2cc(NC(=O)Nc3ccccc3)ccc2OC[C@H](C)N(C(=O)CC2CC2)C[C@@H]1C,nt,nt,nt,47.8*,nt
O=C(Nc1ccc(Cl)cc1)N[C@H]1CC[C@@H](CCn2cc(Cc3ccccc3)nn2)O[C@@H]1CO,nt,nt,nt,-0.1,nt
C[C@@H]1CN([C@H](C)CO)C(=O)c2cc(C#Cc3ccccc3)cnc2O[C@@H]1CN(C)CC1CCOCC1,nt,nt,nt,-5.9,nt
COc1cc(OC)c(NC(=O)CCCn2c(=O)oc3ccccc32)cc1Cl,3.2,-1.9,7.7,nt,-1.1
COc1cccc(-c2ccc([C@@H]3[C@H]4CN(Cc5cncnc5)CCCCN4[C@H]3CO)cc2)c1,nt,nt,nt,-1.3,nt
CC(C)(C)c1csc(NC(=O)c2cccs2)n1,-151.3,1.1,-50.3,103.2*,-74.0
CC(C)NC(=O)Nc1cccc2c1O[C@H](CN(C)S(=O)(=O)c1ccc(Cl)cc1)[C@@H](C)CN([C@@H](C)CO)C2=O,nt,nt,nt,-0.1,nt
Cc1c(Cl)cccc1NC(=S)NC(=O)c1ccccc1,nt,4.6,nt,59.7*,nt
SMILES,697 NFkB inh,SMARCA2 act,Jurkat NFkB inh,esBAF inh,Gli-Sufu antag
CCOc1ccc(C2=Nn3c(nnc3-c3cccnc3)SC2)cc1,5.1,0.6,1.2,-3.7,4.4
Cc1nnc(NC2=NCCC2)o1,-5.3,-1.4,-15.7,-6.0,2.5
COc1ccc(N2CC(C)Cn3c2nc2c3c(=O)n(Cc3ccccc3)c(=O)n2C)c(OC)c1 (stereo not drawn),4.2,-1.7,-3.0,6.6,21.0
CN1C(=O)c2cc(NC(=O)c3cccs3)ccc2OC[C@@H]2O[C@@H](CC(=O)O)CC[C@@H]21,nt,nt,nt,3.9,nt
COc1cccc(C2=CC(=O)C[C@H](c3ccc4c(c3)OCO4)C2)c1OC,-12.4,nt,-25.0,43.0*,-12.3
COc1cccc(-c2cc(C(=O)Nc3ccc4c(c3)OCO4)no2)c1,-12.3,-0.3,-14.4,29.1,-7.2
C[C@@H]1CN([C@H](C)CO)C(=O)c2cc(NC(=O)Nc3cccc4ccccc34)ccc2O[C@@H]1CN(C)C(=O)Nc1ccc(F)cc1,nt,nt,nt,-6.7,nt
COc1ccc(/C=C/c2nc3ccccc3c(=O)o2)cc1,-37.4,-5.6,30.7,-73.3,70.8*
CCCOc1ccc(/C=N/NC(=S)Nc2ccccc2[N+](=O)[O-])c(O)c1,nt,-6.2,nt,nt,81.9*
